Assay outcomes (PubChem)
The entries come from a sample that favours hits as a whole.
SARS PLpro yeast – blocks SARS-CoV papain-like protease in a yeast assay; S. cerevisiae expressing SARS-CoV PLpro, growth rescue; Potency, µM (doses to about 32.9 µM), usual class: activators; 330,000 compounds, 0.19% hits; calls by dose curve; further: nearly all actives have a fitted effect of over 55% in size
Shiga toxin inh – inhibitors of Shiga toxin in Vero cells; Vero cells, Shiga toxin protein synthesis inhibition reporter; inhibition, % at 38.7 µM; 290,000 compounds, 9.2% hits; AID 2315; in the data active means inhibition mostly above about 28%, no sharp cut-off; inactive means mostly below about 43%
AmpC inh no detg – blocks E. coli AmpC beta-lactamase in detergent-free assay; AmpC nitrocefin hydrolysis, absorbance 480 nm, 0.0001% Triton; AID 485341; 330,000 compounds, 0.52% hits; P00811; Potency, µM (doses to about 57.1 µM), usual class: inhibitors; further: nearly all actives have a fitted effect of over 20% in size
Target sequence (P00811 whole entry, looked up): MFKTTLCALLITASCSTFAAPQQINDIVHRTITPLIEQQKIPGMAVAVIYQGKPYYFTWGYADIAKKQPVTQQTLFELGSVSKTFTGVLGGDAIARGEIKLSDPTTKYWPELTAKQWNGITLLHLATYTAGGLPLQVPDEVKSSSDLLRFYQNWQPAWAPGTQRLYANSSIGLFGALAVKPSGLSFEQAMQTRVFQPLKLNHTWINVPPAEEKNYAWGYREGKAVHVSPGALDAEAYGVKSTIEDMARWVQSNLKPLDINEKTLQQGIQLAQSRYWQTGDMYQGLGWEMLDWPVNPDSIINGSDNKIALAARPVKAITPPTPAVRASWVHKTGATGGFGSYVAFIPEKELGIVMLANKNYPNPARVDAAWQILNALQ
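AmpC (5.3 nM in the dispensed reagent) in 20 mM phosphate pH 7.0 with 0.01% (detergent screen) or 0.0001% Triton X-100 was preincubated with compounds for 15 min at room temperature. Nitrocefin was then added from an 800 uM solution, and hydrolysis was followed at 480 nm.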
AMA1-RON2 inh – AMA1-RON2 (P. falciparum) interaction inhibition; AlphaScreen AMA1-biotinylated RON2 peptide binding; Potency, µM (highest dose often 58.2 µM), most hits filed as inhibitors; 360,000 compounds, 0.2% hits; further: nearly all actives have a fitted effect of over 45% in size
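AMA1 (3D7) with his tag at 25 nM final met compounds first, then biotinylated RON2 peptide at 25 nM; detection used donor plus acceptor beads, 10 µg/mL apiece, read by AlphaScreen after 30 min at room temperature.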
AmpC detergent – blocks E. coli AmpC beta-lactamase in detergent assay; Potency, µM (titrated, usually from 114 µM), actives largely listed as inhibitors; AmpC hydrolysis of nitrocefin, absorbance 480 nm, 0.01% Triton; AID 485294; 370,000 compounds, 0.041% hits; P00811; further: nearly all actives have a fitted effect of over 25% in size
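AmpC (5.3 nM in the dispensed reagent) in 20 mM phosphate pH 7.0 with 0.01% (detergent screen) or 0.0001% Triton X-100 was preincubated with compounds for 15 min at room temperature. Nitrocefin was then added from an 800 uM solution, and hydrolysis was followed at 480 nm.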
CHX counter – counter-screen hit for Shiga toxin inhibitors, cycloheximide; cell reporter, cycloheximide protein synthesis inhibition counterscreen; max response, %; 300,000 compounds, 12% hits; AID 2314; in the data active means max response mostly above about 13%, no sharp cut-off; inactive means mostly below about 14%; further: read at 38.3 µM for the half of the compounds with a filed dose
Large screens that a line does not name were inactive. Unless noted, the call rests on the fitted dose curve; in most records, active means well fitted curve in the direction sought with a large enough effect; inconclusive means small, poorly fitted or top-dose-only effect, or another doubt; inactive means no such curve, though single readings can be large; an effect the other way counts as inactive or inconclusive.

CCc1cccc(NC(=O)CCc2c(C)nn(-c3ccc(N4CCOCC4)nn3)c2C)c1	CHX counter 26
Cc1cc(OCCCN2CCC(C(O)(c3ccccc3)c3ccccc3)CC2)ccc1Br	none (no result: SARS PLpro yeast, Shiga toxin inh, AmpC inh no detg, AmpC detergent, CHX counter)
CC(C)(C)c1nc(SCC(=O)c2ccccc2)c2ccccc2n1	none
O=C(N/N=C/c1cccc2ccccc12)c1n[nH]c2c1CCCC2	none
COc1ccc(CCN2CC(C(=O)OC(C)C(=O)Nc3ccc(NC(C)=O)cc3)CC2=O)cc1OC (stereo not given)	none (no result: SARS PLpro yeast, Shiga toxin inh, AmpC inh no detg, AmpC detergent, CHX counter)
NC(=S)NN=C1CCCCC12CCCC2	none (no result: SARS PLpro yeast, Shiga toxin inh, AmpC inh no detg, AmpC detergent, CHX counter)
COC(=O)/C(=C\Nc1cccc(Cl)c1C)c1ncc(C(F)(F)F)cc1Cl	none
Cc1cc2nc(SCCOC(=O)Nc3ccc(Cl)cc3)nc(C)c2cc1C	none
Cc1[nH]c2ccccc2c1SCC(=O)O	none
CN(CCCC1CCCC1)C(=O)c1cc(COc2c(F)cccc2F)on1	none
O=C(O)C1CC(=O)N(CCc2c[nH]c3ccccc23)C1 (stereo not given)	AmpC detergent inconclusive
Cc1cn(CCC(=O)Nc2ccccc2N2CCOCC2)c2ccccc12	Shiga toxin inh 75, CHX counter 50
Cc1cc(O)c(/C=N/Nc2ccccc2Cl)c(=O)o1	CHX counter 22
Cc1cc(/C=N/NC(N)=S)c(C)n1-c1cccc(Cl)c1	none
O=C(c1ccccc1)c1cccc(NC(=O)c2ccco2)c1	Shiga toxin inh 60.4, CHX counter 24.2
C=CCN(C1CCCCC1)S(=O)(=O)c1ccc2c(c1)oc(=O)n2C	AmpC detergent inconclusive
O=C(C[C@H]1C[C@H](C(=O)N2CCOCC2)[C@@]2(CCC3CCCC3)c3[nH]c4cc(-c5ccco5)ccc4c3CCN2C1=O)NCc1ccco1	AMA1-RON2 inh inconclusive (no result: Shiga toxin inh, AmpC detergent, CHX counter)
CC(C)(C)c1ccc(-c2nc(N)nc(N)n2)cc1	CHX counter 33
COc1ccc(OC)c(NC(=O)C2(C)CCN2CCc2ccccc2)c1 (stereo not given)	none (no result: SARS PLpro yeast, Shiga toxin inh, AmpC inh no detg, AmpC detergent, CHX counter)
Cc1noc(C)c1CSCC(=O)Nc1cc(Cl)ccc1N1CCOCC1	none
COc1ccc(Cl)cc1NC(=O)c1cc(-c2ccccc2O)n[nH]1	AmpC inh no detg inconclusive
CN(c1ccc(C(=O)NCCc2ccccc2)cc1)S(C)(=O)=O	Shiga toxin inh 68, CHX counter 21
O=C(NNC(=O)c1cc(Cl)ccc1O)c1cccs1	Shiga toxin inh 49, CHX counter 29
CCN(CC)C(=S)SCC(=O)Nc1nc(=O)c2ccccc2s1	CHX counter 18
CNC(=O)c1sc(-c2cccnc2)nc1C	none
O=C(CN1CCCC1)Nc1ccc(NC(=O)Nc2ccccc2Cl)cc1	AmpC inh no detg 16µM, AmpC detergent inconclusive, CHX counter 25
CC(=O)Nc1cc(C(=O)OCC(=O)c2ccc(C)cc2)ccc1C	Shiga toxin inh 128, CHX counter 86
Cc1cc(NC(=O)CSc2ccccn2)cc(NC(=O)CSc2ccccn2)c1	AmpC detergent inconclusive
COc1ccc(NC(=O)CN2CCCCC2)c([N+](=O)[O-])c1	Shiga toxin inh 56, CHX counter 30
NS(=O)(=O)c1ccc(Nc2ccccc2)c([N+](=O)[O-])c1	none
O=C(Nc1nc2ccccc2s1)c1cc2c(s1)-c1ccccc1OC2	AmpC detergent inconclusive
N#Cc1ccc(N2Cc3ccccc3C2=NC(=O)c2cccnc2Cl)cc1	Shiga toxin inh active, CHX counter 25
COc1ccc(CNC(=O)c2cc(-c3ccc(Br)s3)nc3ccccc23)c(OC)c1	none (no result: SARS PLpro yeast, Shiga toxin inh, AmpC inh no detg, AMA1-RON2 inh, CHX counter)
Cc1ccc2nc(NC(=S)NC(=O)c3cccs3)sc2c1	SARS PLpro yeast inconclusive, Shiga toxin inh 102, AmpC detergent inconclusive, CHX counter 47
CC1(C)CC(=O)C(C=Nc2ccc(O)cc2)=C(O)C1	Shiga toxin inh 36, CHX counter 18
COc1ccc(-c2noc(COc3ccc4c(c3)OCO4)n2)cc1	none
O=C(COC(=O)c1ccccc1[N+](=O)[O-])NC(=O)c1ccccc1	none (no result: Shiga toxin inh, CHX counter)
CN(CCC(=O)c1ccccc1)CCC(=O)c1ccccc1	none
O=C(OCC(=O)N1CCN(C(=O)c2ccco2)CC1)c1ccc(S(=O)(=O)N2CCCCC2)cc1	none
Cc1cc(OCc2ccc(C(=O)n3cccn3)o2)ccc1Cl	Shiga toxin inh 65, CHX counter 30
CCc1cc(C(=O)N(CC(C)C)c2c(N)n(Cc3ccccc3)c(=O)[nH]c2=O)sc1C	none (no result: Shiga toxin inh, CHX counter)
CC1CC(C)CN(C(=O)COC(=O)C2CCN(S(=O)(=O)c3c(Cl)cccc3Cl)CC2)C1 (stereo not given)	none (no result: Shiga toxin inh, CHX counter)
COc1ccc(OCCCC(=O)OCC(=O)Nc2nnc(-c3ccccc3)o2)cc1	none (no result: Shiga toxin inh, CHX counter)
Cc1ccccc1CNC(=O)CCNS(=O)(=O)c1ccc(OC(F)(F)F)cc1	none (no result: Shiga toxin inh, CHX counter)
COc1ccc(C(=O)CNc2ccccc2Br)cc1	Shiga toxin inh 74, CHX counter 41
CCN(CC)c1nc(SCCOC(=O)Nc2ccccc2)nc(N(CC)CC)n1	CHX counter 16.4
Nc1nc(-c2cc(-c3ccccc3)no2)cs1	Shiga toxin inh 69, CHX counter 32
Nc1ncccc1OCc1ccc(Br)cc1	Shiga toxin inh 77, CHX counter 71
Cc1ccc(Sc2ncccc2C(=O)NCc2cc([N+](=O)[O-])ccc2O)c(C)c1	Shiga toxin inh 104, CHX counter 66
CCc1ccc(NC(=O)C(=O)NCc2ccccn2)cc1	Shiga toxin inh 60, CHX counter 24
COc1cccc(CNC(=O)c2nnn(CC(=O)Nc3ccc4c(c3)OCO4)c2N)c1	none
CCOC(=O)CC1(NC(=O)C2CCC(=O)N(C3CC3)C2)CCCCC1 (stereo not given)	none
CCOc1ccc(N2C(=O)/C(=C/c3ccco3)C(=O)NC2=S)cc1	AmpC inh no detg 12.6µM, AMA1-RON2 inh 3.98µM, AmpC detergent inconclusive (no result: Shiga toxin inh)
COC(=O)[C@]1(Cc2ccccc2)N[C@H](CN(C)C(=O)Nc2ccccc2)[C@@H]2C(=O)N(C)C(=O)[C@@H]21	none (no result: Shiga toxin inh, AmpC detergent, CHX counter)
COCCOC(=O)c1[nH]c2c(c1C)C(=O)CC(c1cccs1)C2 (stereo not given)	CHX counter 20
O=C(NCCc1ccccn1)c1ccc2nc(Cc3ccccc3F)oc2c1	Shiga toxin inh 105, CHX counter 62
Cc1c(C(=O)N2CCOCC2)sc(NC(=O)Cc2ccccc2)c1C#N	none
Clc1cc2nc3ccccn3c2cc1Cl	Shiga toxin inh 68, CHX counter 20
O=C(Nc1nc2ccccc2[nH]1)c1ccc(F)cc1	AmpC detergent inconclusive, CHX counter 19.9
COc1cccc(/C=N/Nc2nc(C)cc(=O)[nH]2)c1OC	Shiga toxin inh 45, CHX counter 21
Cc1nc(SCc2ccc(OCCC(C)C)cc2)n[nH]1	Shiga toxin inh 154, CHX counter 49
O=C(Nc1ccccc1)Nn1cnnc1	none
COc1ccc(-c2ccccc2)cc1NCc1ccccc1C	AMA1-RON2 inh inconclusive, CHX counter 44
